Sampled rows, rich in hits. Any-hit rate of the full collection: about 20%.
Pf growth 96h: Primary qHTS for delayed death inhibitors of the malarial parasite plastid, 96 hour incubation. AID 504834, 2011. P. falciparum luciferase reporter growth, 96 h. actives 6.9% (n = 320,000). Potency, µM (titrated, usually from 28.7 µM), inactives show at the top dose activity change, negative = inhibition, hits mostly inhibitors; also: potency is read from the fitted curve at half-maximal effect; % is scaled to controls: 0 for no effect and ±100 for the full control effect
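P. falciparum expressing integrated firefly luciferase, in erythrocytes at 2% hematocrit, 0.05% parasitemia, incubated with compounds 96 h at 37 C, 5% CO2. Growth inhibition read as loss of luminescence; two-generation exposure targets delayed-death apicoplast inhibitors.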
Shiga toxin inh: A qHTS for Small Molecule Inhibitors of Shiga Toxin. actives 9.2% (n = 290,000). inhibition, % at 38.7 µM. Vero cells, Shiga toxin protein synthesis inhibition reporter; in the data active = inhibition mostly above about 28%, no sharp cut-off; inactive = mostly below about 43%; also: 0% is about no effect
Pf growth 48h: Primary qHTS for delayed death inhibitors of the malarial parasite plastid, 48 hour incubation. Potency, µM (highest dose often 28.7 µM), for the others: at the top dose activity change, negative = inhibition, actives largely listed as inhibitors. actives 5.9% (n = 310,000). P. falciparum luciferase growth in erythrocytes, 48 h; also: potency is read from the fitted curve at half-maximal effect; % is scaled to controls: 0 for no effect and ±100 for the full control effect
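In quantitative HTS format, infected erythrocytes bearing luciferase-reporter parasites were treated for a single generation at 37 C. Luminescence after adding detection reagent served as the growth measure.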
HCMV inh: qHTS Assay for inhibitors of the human cytomegalovirus (HCMV) | HFF cells, HCMV-luciferase reporter, 72 h; active compounds read low | actives 4.5% (n = 410,000) | activity change, negative = inhibition, % at 57.5 µM; in the data active = activity change below about -60%; inconclusive = no clear call, values can overlap the other calls; inactive = above about -39%; also: % is scaled to controls: 0 for no effect and ±100 for the full control effect
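Two-dose cell screen: HFF monolayers treated with compounds and infected with luciferase-expressing HCMV at 1 PFU/cell, 72 h at 37C, then lysed for luciferase measurement.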
Cycloheximide cs: Cycloheximide Counterscreen for Small Molecule Inhibitors of Shiga Toxin; max response, %; actives 12% (n = 300,000); cell reporter, cycloheximide protein synthesis inhibition counterscreen; AID 2314, 2010; in the data active = max response mostly above about 13%, no sharp cut-off; inactive = mostly below about 14%; also: read at 38.3 µM for the half of the compounds with a filed dose; 0% is about no effect
An asterisk follows results filed as active; ? = inconclusive; nt = no result shown; + = active, no number; [ ] = another dose, or the depositor's remark. Unless noted, calls follow the shape of the dose curve; as a rule, active = well fitted inhibition curve with a large enough effect; inconclusive = small, poorly fitted or top-dose-only effect, or another doubt; inactive = no such curve, though single readings can be large or run the other way.

SMILES	Pf growth 96h	Shiga toxin inh	Pf growth 48h	HCMV inh	Cycloheximide cs
COc1cccc(CC2(CO)CCCN(Cc3ccc(CO)o3)C2)c1 (configuration not stated)	?	-6.4	10.8%	-35.2	0.6
Cc1ccccc1NC(=O)c1ccc(F)c(S(=O)(=O)N2CCN(c3ccccn3)CC2)c1	nt	15.2	13.1µM*	?	-3.2
Cc1ccc(-c2cc(C(=O)NCCN3CCOCC3)no2)cc1	nt	25.0*	51.8%	20.5	15.1*
COc1cccc(-c2nc(CS(=O)CC(=O)NCCc3ccccc3)c(C)o2)c1 (configuration not stated)	-11.3%	10.7	5.0%	-26.0	13.2
CCc1ccc2c(c1)c(=O)c(S(=O)(=O)c1ccccc1)cn2CC(=O)Nc1ccc(OC)cc1	nt	nt	nt	2.7	nt
COc1ccccc1C(=O)N1N=C(c2ccc(NS(C)(=O)=O)cc2)CC1c1cccs1 (configuration not stated)	14.8%	-5.5	-7.1%[0.00184 µM]	-30.9	0.7
O=C(O)COc1ccc(/C=C/C(=O)c2ccc(C3CCCCC3)cc2)cc1	?	48.9	?	-8.6	25.8*
COc1ccc(NC(=O)C(C)SCc2ccccc2)cc1OC (configuration not stated)	46.7%	-3.1	10.8%	-31.3	6.4
NC(N)=NS(=O)(=O)c1ccc(NC(=S)NC(=O)/C=C/c2ccc(F)cc2)cc1	?	-12.8	10.5%	27.4	-2.6
COc1ccc(CNC(=O)COC(=O)CN2C(=O)C3CC=CCC3C2=O)cc1 (configuration not stated)	nt	nt	nt	-23.2	nt
CCC(C)NS(=O)(=O)c1ccc(OC)c(Cl)c1Cl (configuration not stated)	?	-12.6	nt	-21.7	-1.3
CC1CCN(C(=O)c2ccc(S(=O)(=O)NCc3ccco3)cc2)CC1	7.5%	3.9	1.0%	?	12.0
O=C(Cc1ccccc1)Nc1sc2c(c1C(=O)Nc1ccccc1Cl)CCCC2	nt	nt	nt	13.3	nt
C/C(=N\NC(=O)c1ccccc1O)c1c(O)cc(C)oc1=O	?	27.5	52.0%	278.9	28.2*
Cc1cc(Cl)n2c(nc3cc(F)c(F)cc32)c1C#N	?	-27.5	?	-99.0*	-3.7
Cc1ccc(-n2ncc3c(SCC(N)=O)ncnc32)cc1C	?	51.6*	119.9%	-6.6	47.7*
Cc1ccc(C2C3=C(CC(C)(C)CC3=O)N=C3c4ccccc4C(=O)C32)cc1 (configuration not stated)	16.8%	-9.1	8.28µM*	-67.9*	-1.9
CCOc1ccc(S(=O)(=O)N(CC(=O)NCCc2ccc(OC)c(OC)c2)c2ccccc2)cc1	nt	nt	nt	5.5	nt
Cn1cccc1/C=N/NC(=O)CSc1nc2ccccc2[nH]1	10.0%	22.0	30.3%	?	20.3*
CCc1nn(CC(=O)NCCCN2CCOCC2)c(=O)c2cc3sccc3n12	17.9%	-7.9	10.7%	0.0	-7.7
Cc1cc(C(=O)Nc2ccc(Cl)cc2)c2c(C)nn(-c3ccccc3)c2n1	nt	nt	nt	-9.5	nt
COc1cccc(/C=C2\SC(=S)N(CCCC(=O)N3CCCCC3CCO)C2=O)c1 (configuration not stated)	3.7µM*	1.1	?	-109.7*	0.8
Cc1ccc2nc(-c3cccc(S(=O)(=O)N4CCCC4)c3)cn2c1	30.1%	43.6	45.4%	-34.8	16.7*
O=C(NC1=NCCS1)c1sc2ccccc2c1Cl	35.0%	92.9*	46.8%	156.5	46.5*
Cc1ccc(S(=O)(=O)N2c3ccccc3OCC2c2ccccc2)cc1 (configuration not stated)	?	1.6	2.62µM*	?	9.7
COc1ccccc1C(=O)NCC(c1cccs1)N1CCc2ccccc21 (configuration not stated)	3.7µM*	nt	11.7µM*	-27.0	nt
Cc1cc(N2CCN(C)CC2)ccc1NC(=O)c1ccc(-c2ccc(Cl)cc2)o1	4.15µM*	nt	?	?	nt
Cc1ccc(S(=O)(=O)N2CCN(CCOc3ccccc3)CC2)cc1	-3.0%	nt	?	-30.8	nt
